# From PubChem BioAssay (NCI)
# About 79,000 compounds went through this panel and 15% of them were active in at least one assay; those are over-represented in the sample as a whole. Unmarked numbers belong to inactive results. Activity calls are given as the source filed them. Rule as the data show it: active = growth inhibition above about 70%; inactive = the rest.
# Key:
# [1] = NCI Yeast Anticancer Drug Screen. Data for the rad50 strain (AID 155);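 also: 0% = growth of vehicle-only cultures of the same strain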; settings: S. cerevisiae rad50 strain growth inhibition, stronger effect = higher value
# Procedure, shortened: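 Growth of the mutant yeast was measured after compound exposure and referenced to vehicle-treated cultures.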
# [2] = NCI Yeast Anticancer Drug Screen. Data for the mec2-1 strain (AID 157); settings: S. cerevisiae mec2-1 strain, stronger effect = higher value
# Procedure, shortened: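 Yeast mec2-1 mutant treated with compound. Readout: growth inhibition vs vehicle controls.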
# [3] = NCI Yeast Anticancer Drug Screen. Data for the sgs1 mgt1 strain (AID 161);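 also: 0% = growth of cultures given vehicle only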; settings: S. cerevisiae sgs1 mgt1 strain, stronger effect = higher value
# Procedure, shortened: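 Test agents were incubated with a DNA-repair-mutant yeast strain. Growth was then read and compared against vehicle-treated controls.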
# [4] = NCI Yeast Anticancer Drug Screen. Data for the cln2 rad14 strain (AID 165);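 also: 0% = growth equal to vehicle treated cultures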; settings: S. cerevisiae cln2 rad14 strain, stronger effect = higher value
# Procedure, shortened: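 cln2 rad14 yeast strain; compound exposure; growth inhibition read vs vehicle controls.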
# [5] = NCI Yeast Anticancer Drug Screen. Data for the bub3 strain (AID 167); settings: S. cerevisiae bub3 mutant strain, stronger effect = higher value
# Procedure, shortened: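 Whole-cell yeast assay. The mutant strain was incubated with compounds, and growth inhibition was determined by comparison with vehicle-treated cells.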
# [6] = NCI Yeast Anticancer Drug Screen. Data for the mlh1 rad18 strain (AID 175); settings: S. cerevisiae mlh1 rad18 strain growth inhibition, stronger effect = higher value
# Procedure, shortened: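 Yeast w/ defined DNA-repair lesions; compound exposure; growth vs vehicle controls → % inhibition.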
# [7] = at 5.0 µM (retest, dose inferred, filed as 0.5)
# [8] = at 50.0 µM (retest, dose inferred, filed as 5.0)
SMILES,"growth inhibition [1, 7]","growth inhibition [1, 8]",growth inhibition ([1]; at 50.0 µM),"growth inhibition [2, 7]","growth inhibition [2, 8]",growth inhibition ([2]; at 50.0 µM),"growth inhibition [3, 7]","growth inhibition [3, 8]",growth inhibition ([3]; at 50.0 µM),"growth inhibition [4, 7]","growth inhibition [4, 8]",growth inhibition ([4]; at 50.0 µM),"growth inhibition [5, 7]","growth inhibition [5, 8]",growth inhibition ([5]; at 50.0 µM),"growth inhibition [6, 7]","growth inhibition [6, 8]",growth inhibition ([6]; at 50.0 µM)
O=NNc1c[nH]c(=O)[nH]c1=O,1%,69%,72.6% (active),0%,14%,5.85%,-1%,29%,17.1%,-5%,12%,4.3%,-1%,-12%,0.3%,3%,39%,21.1%
OC1CC([CH2][Hg][I])OC([CH2][Hg][I])C1 (configuration not stated),99% (active),98% (active),92.8% (active),100% (active),99% (active),97.3% (active),99% (active),99% (active),96.5% (active),99% (active),99% (active),97.2% (active),99% (active),99% (active),98.5% (active),99% (active),99% (active),86.2% (active)
COc1cc(C2c3cc4c(cc3OC(N3CCOCC3)C2C)OCO4)cc(OC)c1OC (configuration not stated),18%,22%,-12.6%,21%,31%,-2.55%,-17%,-10%,-1.05%,4%,0%,4.2%,0%,-11%,13.3%,22%,28%,0.7%
O=C(Cc1c2ccccc2cc2c1ccc1ccccc12)N(CCCl)CCCl,61%,94% (active),98.8% (active),15%,97% (active),99.3% (active),80% (active),98% (active),99.2% (active),5%,95% (active),94.3% (active),17%,97% (active),98.3% (active),42%,96% (active),99% (active)
COc1cc(/C=C(/C)[N+](=O)[O-])ccc1O,90% (active),99% (active),99.1% (active),13%,100% (active),99.6% (active),42%,54%,99.5% (active),19%,99% (active),98.6% (active),14%,99% (active),99.1% (active),59%,99% (active),99.2% (active)
CC(C)c1ccccc1OP(=S)(S)Oc1ccccc1C(C)C,4%,38%,82.8% (active),5%,24%,2.75%,1%,45%,72.8% (active),4%,54%,87.3% (active),0%,54%,37%,0%,68%,79% (active)
CC/C=C/c1cc2c(cc1O)CCC1C2CC[C@@]2(C)C1CC[C@@H]2O (some centres not stated),-16%,98% (active),78% (active),-15%,98% (active),81.7% (active),-23%,97% (active),88.6% (active),-24%,98% (active),88.7% (active),-23%,98% (active),88.5% (active),-16%,98% (active),90.5% (active)
c1ccc([As+](c2ccccc2)(c2ccccc2)c2cccc3ccccc23)cc1,88% (active),99% (active),99% (active),90% (active),99% (active),99.1% (active),93% (active),100% (active),98.7% (active),86% (active),99% (active),99% (active),90% (active),99% (active),98.8% (active),88% (active),99% (active),98.8% (active)
CC(C)CCC(=O)OC1CCC2(C)C(=CCC3C2CCC2(C)C(O)CCC32)C1 (configuration not stated),16%,23%,42%,-2%,5%,-1.95%,5%,27%,36.4%,0%,5%,19.2%,2%,15%,3.95%,-2%,43%,72.6% (active)
C[C@]12CCC(O)CC1=CC[C@@H]1[C@@H]2CC[C@]2(C)C(=O)[C@H](n3ccnc3)C[C@@H]12 (some centres not stated),21%,54%,41.9%,12%,46%,58%,18%,62%,52.2%,29%,51%,38.2%,20%,56%,38.9%,19%,51%,75.6% (active)
CN1CCOC12CCC1(C)C(CCC3C4CCC(O)C4(C)CCC31)C2 (configuration not stated),-11%,-5%,77.5% (active),-14%,-8%,5.8%,-7%,9%,58%,1%,8%,-6.75%,-22%,-9%,4.75%,-12%,-12%,71.8% (active)
C[CH2][Sn]1([CH2]C)[O]C(=O)CC(=O)[O]1,18%,37%,48.2%,10%,35%,70.6% (active),14%,55%,37.8%,20%,19%,65.8%,15%,54%,59.1%,16%,24%,16.5%
CC/C(=C/c1ccc(OC)cc1)[N+](=O)[O-],80% (active),99% (active),99.2% (active),35%,100% (active),99.7% (active),46%,99% (active),99.5% (active),20%,100% (active),99% (active),49%,99% (active),99.3% (active),40%,99% (active),99.2% (active)
C(=P(c1ccccc1)(c1ccccc1)c1ccccc1)[P+](c1ccccc1)(c1ccccc1)c1ccccc1.[Cl][Fe]([Cl])([Cl])[Br],98% (active),99% (active),99.5% (active),98% (active),99% (active),99.5% (active),99% (active),99% (active),99.5% (active),98% (active),99% (active),99.2% (active),98% (active),99% (active),99.5% (active),99% (active),99% (active),99.4% (active)
COc1ccc(/C=C(\C)[N+](=O)[O-])cc1OC,53%,97% (active),90.1% (active),41%,99% (active),92% (active),55%,99% (active),91% (active),26%,98% (active),87.3% (active),42%,98% (active),93.8% (active),58%,99% (active),93% (active)
NC(=S)C1=C(N)Oc2c(c(=O)oc3ccccc23)C1c1ccc(Br)cc1 (configuration not stated),-7%,66%,20.1%,10%,73% (active),53.7%,10%,76% (active),57.9%,16%,85% (active),21.4%,7%,90% (active),62.6%,-2%,91% (active),62.5%
COc1cc(/C=C/[N+](=O)[O-])c(OC)cc1Br,44%,58%,59.9%,27%,45%,83.3% (active),15%,87% (active),87% (active),37%,25%,73% (active),24%,75% (active),88.2% (active),38%,40%,89.2% (active)
Oc1c(Cl)cc(Cl)cc1Cl.[Cu+2],6%,95% (active),99.7% (active),-28%,98% (active),99.5% (active),-4%,94% (active),99.8% (active),-9%,97% (active),98.2% (active),-10%,97% (active),99.5% (active),0%,98% (active),99.3% (active)
COC1CCCC2OC3(OC)C(OC)CCCC3OC12OC (configuration not stated),3%,-4%,12.2%,-1%,-3%,14.7%,2%,-2%,10.2%,5%,-39%,40.9%,3%,9%,27.2%,-1%,-11%,7.85%
